# CHT PAM: human CHT allosteric activation; actives 0.49% (n = 310,000); B-score at 10 µM; CHT-expressing cells, membrane potential dye, choline EC20; hits give high values; LV-AA mutant CHT in HEK293 cells; Q9GZV3;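 active = initial fluorescence not abnormally high and integrated response B-score, plate-corrected, over 3 SD above library mean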
# Target sequence (Q9GZV3 whole entry, looked up): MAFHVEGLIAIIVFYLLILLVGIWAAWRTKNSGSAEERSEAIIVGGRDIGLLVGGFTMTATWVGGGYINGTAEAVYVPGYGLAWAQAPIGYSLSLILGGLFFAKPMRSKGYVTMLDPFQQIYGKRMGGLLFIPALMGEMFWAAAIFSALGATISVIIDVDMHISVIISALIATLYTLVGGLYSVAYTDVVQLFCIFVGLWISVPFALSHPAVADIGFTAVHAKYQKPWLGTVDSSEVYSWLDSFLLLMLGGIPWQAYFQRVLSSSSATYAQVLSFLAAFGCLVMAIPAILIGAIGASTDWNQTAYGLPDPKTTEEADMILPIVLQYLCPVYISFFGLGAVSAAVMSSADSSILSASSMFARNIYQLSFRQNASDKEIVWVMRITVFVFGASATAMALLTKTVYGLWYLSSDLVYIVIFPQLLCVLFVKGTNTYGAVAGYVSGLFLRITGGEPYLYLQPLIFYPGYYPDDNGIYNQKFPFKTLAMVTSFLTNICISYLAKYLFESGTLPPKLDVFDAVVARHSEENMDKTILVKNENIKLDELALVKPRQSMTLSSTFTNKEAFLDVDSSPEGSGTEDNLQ
# AI-2 QS modul: modulators of Vibrio harveyi AI-2 quorum sensing system | activity change, % at 7.5 µM | Vibrio harveyi JMH597 AI-2 luminescence/OD600 ratio, 9 h; hits give low values; strain lacks LuxN and CqsS sensors; 0 = neutral-control median | AID 2094 | actives 0.4% (n = 300,000); in the data active = activity change below about -75%, passing the limit was not always enough;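 note: luminescence divided by OD600 gain over 9 h not by final OD600 alone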
# CHT inh: inhibits the human high affinity choline transporter; B-score at 10 µM; CHT-expressing cells, membrane potential dye, choline response; hits give low values; Q9GZV3; actives 0.86% (n = 310,000);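 active = B-score over 3 SD under the library average, and starting fluorescence ratio not unusually high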;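 note: choline stimulus applied at its EC90 after an EC20 pre-addition; B-score computed on integrated fluorescence ratio after choline addition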
# PREPL inhibitor: inhibits the human prolyl oligopeptidase-like enzyme. Q4J6C6. recombinant PREPL, fluorescence polarization activity-based probe. inhibition, % at 5.96 µM. actives 0.68% (n = 320,000). AID 2751; in the data active = inhibition above about 43%;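 note: 0% = enzyme with DMSO and 100% = wells lacking enzyme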
# ALR H2O2 inh: inhibitors of human sulfhydryl oxidase ALR; P55789; purified ALR, DTT oxidation, H2O2 HRP-luminol luminescence; inhibition, % (no concentration beside the values); actives 3.8% (n = 290,000); AID 485317;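 active = mean replicate inhibition above about 79%, with every replicate also reaching it, limit read from the data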
# * = called active by the depositor; i = inactive; x = no result shown. In the library only some 5% were active in any assay of this set; here they are far more common.
SMILES,CHT PAM,AI-2 QS modul,CHT inh,PREPL inhibitor,ALR H2O2 inh
O=C(CSc1nnnn1-c1ccc(F)cc1)c1ccc(O)c(O)c1,i,23,i,5,98*
CCOC(=O)CC(=O)CSc1nc2c(sc(=S)n2-c2ccc(OCC)cc2)c(=O)[nH]1,i,39,i,-2,96*
CCn1c(-c2cc(-c3ccccc3)sc2N)n[nH]c1=S,i,4,i,12,99*
CN(C)CCCNc1cc(-c2ccccc2)nc2cc(-c3cccc(F)c3)nn12,i,4,i,35,35
C/C(O)=C\c1nc2ccccc2oc1=O,i,2,i,3,95*
COc1cc(OC)nc(-n2ncc(Br)c(Br)c2=O)n1,i,x,i,8,92*
COc1ccccc1CC(=O)Nc1cc2oc3ccccc3c2cc1OC,i,44,i,4,-5
COc1cc(/C=C/C(=O)OCC(=O)NCc2ccccc2OC)ccc1O,i,26,i,-7,84*
Oc1cc(NCCc2cccnc2)cc2cccnc12,x,x,x,10,52
CC(=O)Nc1sc(N/N=C\c2ccccc2)nc1-c1cccs1,i,36,i,1,13
CCc1nnc(NC(=O)CSc2nnnn2C)s1,i,3,i,3,99*
C=CCOc1c(Br)cc(CNn2cn[nH]c2=S)cc1OC,i,17,i,-7,92*
O=C(COC(=O)CCC(=O)N1CCOCC1)Nc1ccc(Br)cc1Br,x,x,x,22,-3
Cc1ccc(NC(=O)/C(C#N)=N/Nc2ccc(C(=O)O)cc2)c(C)c1,i,31,i,9,76*
C=CCN1CCc2c(cc(O)c(O)c2Cl)C(c2ccccc2)C1 (stereo not given),i,24,i,6,99*
O=C(NCCCn1ccnc1)C1CCN(S(=O)(=O)c2ccc(F)cc2)CC1,i,23,i,-4,2
CC[N+]1(C)[C@@H]2CC[C@H]1CC(OC(=O)[C@H]1CCC(C(=O)OC3C[C@H]4CC[C@@H](C3)[N+]4(C)CC)(c3ccccc3)c3ccccc31)C2 (stereo not given in full),i,x,i,8,1
Cc1cc(C(F)(F)F)nn1Cc1n[nH]c(=S)n1Cc1ccccc1,i,10,i,0,82*
COc1ccc2[nH]c(C(=O)O)c(NS(=O)(=O)c3ccc(Cl)s3)c2c1,i,15,i,0,99*
COc1ccc(CC(=O)NNC(=O)COc2ccc3ccccc3c2)cc1,i,20,i,-5,x
CCOC(=O)c1sc2nc(CC(C)C)c3c(c2c1N)CCC3,i,14,i,15,-2
COc1ccc(/C=N/NC(=O)c2cc(C3CC3)[nH]n2)cc1OC,i,37,i,5,x
Cc1ccc(C2(c3ccccc3)NC(=O)N(CC(=O)NC3CCS(=O)(=O)C3)C2=O)cc1C (stereo not given),x,x,x,-4,-5
COc1ccc(C2/C=C\CN(C(=O)c3ccccc3)[C@H](Cc3ccccc3)C(=O)N2Cc2ccc(F)cc2)cc1 (stereo not given in full),i,22,i,19,11
C/C(=N\NC(=O)c1ccccn1)c1ccc(Cl)cc1,i,4,i,8,-5
SMILES,CHT PAM,AI-2 QS modul,CHT inh,PREPL inhibitor,ALR H2O2 inh
O=C(NC(=S)Nc1cccc(F)c1)c1cccc([N+](=O)[O-])c1,i,6,i,14,33
Cc1cc(=O)oc2cc3c(cc12)OCCN3,i,16,i,-6,97*
COc1ccc(-c2n[nH]c(=S)n2-c2ccc(C)cc2)cc1OC,i,4,i,-2,89*
CS(=O)(=O)c1cccc(C(=O)Oc2ccccc2)c1,i,22,i,3,x
CCCCNc1oc(-c2cccs2)nc1S(=O)(=O)c1ccccc1,i,0,i,13,4
Nc1nonc1-n1nnc(C(=O)N/N=C/c2cc(Br)ccc2O)c1CNc1ccccc1,i,9,i,24,1
COC(=O)CSc1nc(SCc2ccc(C)cc2)nc2c1CCCC2,i,19,i,0,-10
O=C(NCCCN1CCN(c2ccccc2)CC1)C1CCCN(c2ncnc3c2nc2n3CCCCC2)C1 (stereo not given),i,12,i,23,99*
C/C(=N\Nc1ccc(Cl)cc1)c1ccncc1,i,17,i,13,99*
O=S(=O)(c1ccc(NC(=S)N2CCN(c3ccc(O)cc3)CC2)cc1)N1CCOCC1,i,16,i,-4,99*
C/C(=N/NC(=O)C(C)n1nc(C)c([N+](=O)[O-])c1C)c1ccc(OCC(N)=O)cc1 (stereo not given),i,7,i,24,2
COc1ccccc1N1CCN(CCc2n[nH]c(=S)n2-c2ccccc2)CC1,i,24,i,3,97*
Oc1ccc(-c2cn3cc(C(F)(F)F)ccc3n2)cc1,i,-1,i,18,90*
Cc1cc(C)c(NC(=O)Cn2nc(-c3ccccc3)nc2-c2ccccc2)c(C)c1,i,3,i,-1,x
O=C(O)CN1C(=O)/C(=C\c2cccc(OCc3ccc(Cl)cc3Cl)c2)SC1=S,i,17,i,x,99*
O=C(NCC(c1ccco1)N1CCc2ccccc21)c1ccccc1F (stereo not given),i,30,i,9,98*
Nc1cc(=O)nc(SCC(=O)N2CCN(c3ccccc3)CC2)n1-c1ccccc1,i,6,i,13,51
O=[N+]([O-])c1ccccc1-c1ccc(/C=N/n2cnnc2)o1,i,36,i,8,x
O=C1CCCC/C1=N\Nc1ccc(OCc2ccccc2)cc1,i,21,i,17,99*
CCC1CCCCN1S(=O)(=O)c1ccc(C(=O)Nc2nnc(-c3cccs3)o2)cc1 (stereo not given),i,x,i,-2,98*
CN1/C(=C\C(=O)COC(=O)c2ccc(O)c(O)c2)C(C)(C)c2ccccc21,i,14,i,-42,99*
O=c1c2ccccc2nc(/C=C/c2ccc([N+](=O)[O-])o2)n1CCCO,i,-84*,i,-10,-3
O=C(Nc1ccccc1C(=O)NCc1cccnc1)c1cccc([N+](=O)[O-])c1,i,36,i,-1,1
O=C(O)c1ccc(N2C(=O)CC(N3C(=O)/C(=C/c4ccc(Cl)cc4)SC3=S)C2=O)cc1 (stereo not given),i,33,i,10,100*
Oc1ccc(-c2[nH]nc(-c3ccccc3)c2-c2nc3ccccc3[nH]2)cc1,i,2,i,-1,84*
CC1CCN(S(=O)(=O)c2cccc(-c3cn4cc(Cl)ccc4n3)c2)CC1,i,23,i,0,-18
